Bioassay records (PubChem BioAssay)
TDP1 cell CPT = growth inhibition of DT40 Tdp1-/-;hTDP1 cells with camptothecin (screen for TDP1 inhibitors) | chicken DT40 Tdp1-/-;hTDP1 cells + 20 nM CPT, ATP luminescence, 48 h | Potency, µM (titrated, usually from 46.2 µM), without a hit: top-dose activity change, negative = growth inhibition, hits mostly inhibitors | 420,000 tested, 12% active | AID 686979; note: nearly all actives have a fitted effect of over 55% in size
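Chicken DT40 Tdp1-/- cells complemented with human TDP1, 400 cells/well, exposed to compounds plus 20 nM camptothecin for at least 48 h at 37 C; viability read as ATP content by CellTiter-Glo luminescence.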
DT40 TDP1 no CPT = qHTS for Inhibitors of human tyrosyl-DNA phosphodiesterase 1 (TDP1): qHTS in cells in absence of CPT | DT40 Tdp1-/- hTDP1 cells, no CPT, ATP luminescence, 48 h | 420,000 tested, 15% active | AID 686978, 2013 | Potency, µM (top dose mostly 46.2 µM), for the others: at the highest dose activity change, negative = growth inhibition, usual class: inhibitors; note: nearly all actives have a fitted effect of over 55% in size
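Compound effects on proliferation are scored in DT40 Tdp1-/-;hTDP1 cells in the absence of CPT. ATP levels (CellTiter-Glo luminescence) are recorded after a ≥48 hr, 37 °C incubation.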
GCN5L2 inh = blocks human GCN5L2 histone acetyltransferase. Q92830. GCN5L2 HAT assay, ThioGlo1 CoA-SH fluorescence. Potency, µM (titrated, usually from 58.9 µM), without a hit: at the top dose activity change, negative = inhibition, actives largely listed as inhibitors. 390,000 tested, 0.21% active. AID 504327
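GCN5L2 (20 nM) in 50mM HEPES pH 7.5, 0.1mM EDTA, 0.01% Tween-20 preincubated 15 min with compounds at room temperature. Reaction started with H3(1-25) 75uM, acetyl-CoA 70uM, ThioGlo1 50uM; CoA-thiol fluorescence (Ex340/Em540) read at 0 and 20 min.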
VDR inh = vitamin D3 receptor (human) inhibition. P11473. VDR-SRC2-3 peptide fluorescence polarization, 2 h. Potency, µM, without a hit: max response, negative = inhibition, actives largely listed as inhibitors. 400,000 tested, 0.93% active
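The screen uses fluorescence polarization to detect compounds that interfere with recruitment of the SRC2-3 coactivator peptide to VDR; plates are read after 2 h at room temperature.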
TDP1 inh = blocks human tyrosyl-DNA phosphodiesterase 1; Q9NUW8; recombinant TDP1, AlphaScreen DNA substrate cleavage; Potency, µM (doses to about 130 µM), for the others: at the highest dose activity change, negative = inhibition, hits mostly inhibitors; 350,000 tested, 0.28% active; note: nearly all actives have a fitted effect of over 40% in size
Target sequence (Q9NUW8 whole entry, looked up): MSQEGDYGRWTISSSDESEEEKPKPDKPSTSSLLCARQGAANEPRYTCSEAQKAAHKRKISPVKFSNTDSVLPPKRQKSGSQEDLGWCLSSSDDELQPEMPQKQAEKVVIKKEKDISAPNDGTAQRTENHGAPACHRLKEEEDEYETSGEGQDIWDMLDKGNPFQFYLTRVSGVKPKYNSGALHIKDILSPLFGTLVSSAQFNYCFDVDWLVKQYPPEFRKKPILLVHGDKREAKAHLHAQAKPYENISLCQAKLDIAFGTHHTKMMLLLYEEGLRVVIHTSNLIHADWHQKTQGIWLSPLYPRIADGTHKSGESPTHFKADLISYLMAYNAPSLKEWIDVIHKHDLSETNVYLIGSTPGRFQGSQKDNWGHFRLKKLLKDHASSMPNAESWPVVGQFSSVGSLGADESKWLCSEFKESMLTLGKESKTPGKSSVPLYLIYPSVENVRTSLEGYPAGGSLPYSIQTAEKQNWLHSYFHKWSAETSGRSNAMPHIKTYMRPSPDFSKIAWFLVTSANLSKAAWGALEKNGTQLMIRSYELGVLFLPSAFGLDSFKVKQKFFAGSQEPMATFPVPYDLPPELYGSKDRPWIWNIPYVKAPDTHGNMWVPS
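Compounds were preincubated with Tdp1 (1 nM final) for 15 min at room temperature before substrate (15 nM final) started a 5 min reaction; beads (10 ug/ml final) were then added for 10 min before AlphaScreen detection.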
PLK1 PBD block = blocks phosphopeptide binding to human PLK1 polo-box domain | 360,000 tested, 2.8% active | P53350 | Potency, µM, inactives show max response, negative = inhibition, hits mostly inhibitors | AID 720504 | Plk1 PBD binding of FITC phosphopeptide, fluorescence polarization; note: series mostly up to about 57 µM; nearly all actives have a fitted effect of over 65% in size
Numbers without * were called inactive; ? = inconclusive; . = no result shown; [ ] = dose if it differs, or a comment. Shown are actives, neighbours in structure and some others; about 18% of the full set was active somewhere. Calls come from the whole dose curve; as a rule, active = well fitted curve in the direction sought with a large enough effect; inconclusive = small, poorly fitted or top-dose-only effect, or another doubt; inactive = no such curve, though single readings can be large; an effect the other way counts as inactive or inconclusive. % is set by controls: 0 for no effect and ±100 for the full control effect; potency is the fitted concentration of half-maximal effect.

SMILES	TDP1 cell CPT	DT40 TDP1 no CPT	GCN5L2 inh	VDR inh	TDP1 inh	PLK1 PBD block
O=C(Nc1nc2ccccc2n1CCOc1ccc(Cl)cc1)c1ccco1	26µM*	18µM*	-5%	-10%	6%	-11%
Clc1nc2ccccc2cc1/C=N/Nc1nc2ccccc2[nH]1	?	15µM*	-1%	-19%	5%	-4%
O=C(C[N+]1(CCO)CCOCC1)c1ccc(F)c2ccccc12	-117%	?	.	.	.	.
CCCCN1C(=O)c2ccc(C(=O)Nc3ccc(C)c(S(=O)(=O)N(C)C)c3)cc2C1=O	?	16µM*	?	1%	-2%	0%
Cn1nc(C(F)(F)F)c(/C=N/OC(=O)c2ccccc2)c1Sc1ccc(Cl)cc1	23µM*	23µM*	-20%	89µM*	-2%	-5%
Cc1cc(C)n(Cc2ccc(NC(=O)c3ccc(COc4ccccc4Br)cc3)cc2)n1	21µM*	29µM*	1%	68%	2%	1%
COc1ccc(Cl)cc1NS(=O)(=O)c1ccc2c(c1)NC(=O)CCS2	?	4.6µM*	1%	-7%	3%	-6%
Nc1ccn([C@@H]2O[C@H](CNCC3=CCOc4ccc(O)cc43)[C@@H](O)[C@H]2O)c(=O)n1	5%	-7%	.	.	.	-13%
O=C(NCCc1nnc2ccc(NCCCN3CCOCC3)nn12)c1ccccc1	-2%	-4%	-3%	-18%	4%	-3%
CCCCCOc1ccc(C2c3c(oc4ccccc4c3=O)C(=O)N2c2nc(C)c(C)s2)cc1OCC (stereo not given)	-18%	-23%	0%	-8%	2%	.
Cc1ccccc1-c1nc(CN2CCCC(C(=O)NCc3cccnc3)C2)c(C)o1 (stereo not given)	23µM*	16µM*	-2%	-7%	5%	-8%
CCCN1C(=O)/C(=C/c2cc(C)n(C)c2C)SC1=Nc1ccc(OC)cc1	13µM*	9.2µM*	-6%	4%	8%	-7%
Cc1cc(C)nc(-n2nc(C)cc2NC(=O)CNC(C)c2ccccc2)n1 (stereo not given)	?	21µM*	?	-6%	4%	-2%
Cc1ccc(Cn2c(C)c3cnn(CC(=O)N4CCN(c5ccc(F)cc5)CC4)c(=O)c3c2C)cc1	10µM*	12µM*	3%	9%	8%	.
COc1cc(NS(=O)(=O)c2ccc(-n3cccn3)cc2)cc(OC)c1	13µM*	12µM*	.	.	.	-3%
CCOC(=O)C1CCCN(C(=O)c2ccc(NC(=O)c3nsc4ccccc34)cc2)C1 (stereo not given)	?	16µM*	-5%	5%	8%	.
Cc1onc(-c2ccccc2Cl)c1C(=O)N[C@@H](C)c1ccccc1	-26%	5%	.	-13%	.	-5%
O=c1c2cccnc2[nH]c(=S)n1CCCN1CCN(c2ccccc2F)CC1	?	?	1%	-11%	7%	-7%
Cc1ccc(NC(=O)C2(C)CCN2Cc2cccc3c2OCO3)cc1O (stereo not given)	16µM*	?	.	.	.	5%
CCCC(=O)C1=C(O)C(C(=O)OC)C(C)(C)CC1=Nc1ccccc1 (stereo not given)	-27%	?	-16%	11%	5%	-7%
CC(C)(C)NC(=O)C[C@H]1C[C@H](C(=O)N2CCOCC2)[C@@]2(C)c3[nH]c4cc(-c5ccco5)ccc4c3CCN2C1=O	?	?	-1%	-1%	1%[56.1 µM]	-5%
COC(=O)[C@@]12CCCCN1[C@H](c1ccc(-c3ccc(OC)cc3)cc1)[C@@H]1C(=O)N(C)C(=O)[C@@H]12	21µM*	21µM*	-12%	-6%	0%	-2%
CCCCCCCCCCCCCCCCCCNC(=O)OCC(COP(=O)([O-])OCC[n+]1ccsc1)OC (stereo not given)	.	.	-18%	-6%	6%[56.1 µM]	.
c1ccc(CNCCCn2cnc3c(OCc4ccccc4)ncnc32)cc1	29µM*	23µM*	.	-7%	.	-23%
Cc1ccccc1S(=O)(=O)N1C(c2ccc(Cl)cc2)CC=C(C(=O)O)C1c1cccc(Cl)c1 (stereo not given)	-2%	0%	.	.	.	27µM*
SMILES	TDP1 cell CPT	DT40 TDP1 no CPT	GCN5L2 inh	VDR inh	TDP1 inh	PLK1 PBD block
O=C(CCS(=O)(=O)c1ccc(Br)cc1)Nc1ccc(Br)cc1F	1%	-3%	-5%	10%	.	-16%
COc1cnn(-c2ccc(F)cc2)c(=O)c1Br	-20%	-1%	-3%	9%	-1%	1%
COc1cccc(-c2ccc3ncnc(NCc4cccnc4)c3c2)c1	12µM*	?	0%	-10%	4%	.
CCOc1cc(C2CC(=O)Nc3c2c(=O)nc(SCc2cccc(Cl)c2)n3C)ccc1O (stereo not given)	?	8.2µM*	-5%	20%	2%	.
O=C(CCC1CCCN(C2C3CC4CC(C3)CC2C4)C1)NCc1ccc(F)c(F)c1 (stereo not given)	-19%	-8%	-22%	19%	-5%	5%
Cc1nc2cnc(Oc3cccc(Cl)c3)nc2n(Cc2ccc(F)cc2)c1=O	?	?	-19%	?	.	.
CC(C)(C)C(=O)CN1C(=O)NC2(CCCc3ccccc32)C1=O (stereo not given)	3%	22%	2%	-3%	.	-1%
Cc1ccc(-n2ncc(Br)c(Br)c2=O)cc1	4.1µM*	3.7µM*	-8%	-12%	0%	-15%
CCOC(=O)N1CCN(C(=O)c2ccc(Cn3c(=S)[nH]c4cc5c(cc4c3=O)OCO5)cc2)CC1	23µM*	16µM*	-3%	-9%	7%	2%
COCCNC(=O)CN1C(=O)/C(=C/c2ccccc2)Oc2ccc(C(C)(C)C)cc21	?	?	-23%	-3%	.	-3%
Cn1c(=O)n(C)c2cc(S(=O)(=O)NCc3ccccc3)ccc21	?	?	3%	-22%	-1%	-9%
O=C(NNC(=S)Nc1ccc(C(=O)O)c(O)c1)c1ccncc1	-107%	-108%	.	?	.	27µM*
